In PubChem BioAssay (NCI):
Compounds without any hit were thinned out: in the full panel of roughly 83,000, 20% have a hit.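 How to read the values: 0–100, growth inhibition (40 = 60% inhibited); 0, no net growth; -100 to 0, cell death (-40 = 40% of starting cells died; -100 = all dead).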 Calls of active or inactive are those of the source. The calls were made as follows: active = growth percent below 10; inactive = the rest.

Experiments:
Experiment in all cases: NCI-60 one-dose screen, 48 h (100 = growth as untreated, 0 = no growth, -100 = all killed)
Settings in all cases: 10 µM unless noted
SR leukemia = test system: SR leukemia
RPMI-8226 leukemia = test system: RPMI-8226 leukemia
OVCAR-8 ovarian = test system: OVCAR-8 ovarian
OVCAR-5 ovarian = test system: OVCAR-5 ovarian
OVCAR-4 ovarian = test system: OVCAR-4 ovarian
SK-OV-3 ovarian = test system: SK-OV-3 ovarian
IGROV1 ovarian = test system: IGROV1 ovarian
OVCAR-3 ovarian = test system: OVCAR-3 ovarian
NCI/ADR-RES ovarian = test system: NCI/ADR-RES ovarian
T-47D breast = test system: T-47D breast
BT-549 breast = test system: BT-549 breast
MDA-MB-435 melanoma = test system: MDA-MB-435 melanoma
SW-620 colon = test system: SW-620 colon
MCF7 breast = test system: MCF7 breast
HCT-116 colon = test system: HCT-116 colon
HCC-2998 colon = test system: HCC-2998 colon
KM12 colon = test system: KM12 colon
HS 578T breast = test system: HS 578T breast

Measured: growth

CCc1nnc(CNc2ccc(Cl)cc2)o1
inactive: SR leukemia 88.6% | RPMI-8226 leukemia 103% | OVCAR-8 ovarian 109% | OVCAR-5 ovarian 95.6% | OVCAR-4 ovarian 99.2% | SK-OV-3 ovarian 88.5% | IGROV1 ovarian 105% | OVCAR-3 ovarian 99.9% | NCI/ADR-RES ovarian 97.8% | T-47D breast 93.9% | BT-549 breast 96.4% | MDA-MB-435 melanoma 101% | SW-620 colon 97.7% | MCF7 breast 91.3% | HCT-116 colon 96.1% | HCC-2998 colon 97.6% | KM12 colon 101%

COc1ccc(Nc2cc(C)nc(N3CCN(c4ccnc5cc(Cl)ccc45)CC3)n2)cc1
active: SR leukemia -4.15% | IGROV1 ovarian -11% | OVCAR-3 ovarian 6.63% | T-47D breast 7.42% | MDA-MB-435 melanoma 2.27% | MCF7 breast 9.32% | HCT-116 colon 0.65%
inactive: RPMI-8226 leukemia 16.2% | OVCAR-8 ovarian 53.6% | OVCAR-5 ovarian 73.4% | OVCAR-4 ovarian 36.6% | SK-OV-3 ovarian 51% | HS 578T breast 71.1% | BT-549 breast 51.2% | SW-620 colon 25.4% | HCC-2998 colon 41.2% | KM12 colon 23.1%

CCCCCCN(CCCCCC)C(=N)c1ccnc2ccccc12
active: HCC-2998 colon -59.9%
inactive: SR leukemia 35.4% | RPMI-8226 leukemia 50.2% | OVCAR-8 ovarian 71.7% | OVCAR-5 ovarian 77.4% | OVCAR-4 ovarian 67.6% | SK-OV-3 ovarian 92.4% | IGROV1 ovarian 65.9% | OVCAR-3 ovarian 69.3% | NCI/ADR-RES ovarian 65.1% | T-47D breast 88.1% | BT-549 breast 73.8% | MDA-MB-435 melanoma 61.8% | SW-620 colon 59.8% | HCT-116 colon 31.2% | KM12 colon 71.1%

C#CCOc1ccc2ncnc(N3CCN(C(=O)CCl)CC3)c2c1
active: IGROV1 ovarian -30.9% [8.25 µM] | T-47D breast -48.7% [8.25 µM]
inactive: SR leukemia 33.4% [8.25 µM] | RPMI-8226 leukemia 92.9% [8.25 µM] | OVCAR-8 ovarian 72.2% [8.25 µM] | OVCAR-5 ovarian 93.3% [8.25 µM] | OVCAR-4 ovarian 63.8% [8.25 µM] | SK-OV-3 ovarian 68.6% [8.25 µM] | OVCAR-3 ovarian 78.7% [8.25 µM] | NCI/ADR-RES ovarian 98.5% [8.25 µM] | BT-549 breast 56.8% [8.25 µM] | MDA-MB-435 melanoma 86.6% [8.25 µM] | SW-620 colon 47.1% [8.25 µM] | MCF7 breast 65.1% [8.25 µM] | HCT-116 colon 27.7% [8.25 µM] | HCC-2998 colon 112% [8.25 µM] | KM12 colon 108% [8.25 µM]

c1ccc2[nH]c(-c3ccc(Nc4nc(N5CCCC5)nc5[nH]ncc45)cc3)nc2c1
active: SR leukemia -31.1% | RPMI-8226 leukemia -34.4% | OVCAR-8 ovarian -55.1% | IGROV1 ovarian 4.03% | OVCAR-3 ovarian -53.1% | NCI/ADR-RES ovarian 1.12% | T-47D breast -52.6% | MDA-MB-435 melanoma -76.6% | SW-620 colon -64.1% | MCF7 breast -21.5% | HCT-116 colon -71.8% | KM12 colon -32.6%
inactive: OVCAR-5 ovarian 17.9% | OVCAR-4 ovarian 10.7% | SK-OV-3 ovarian 22.2% | BT-549 breast 59.7%

CC(C)(C)c1cc(/C=N\NC(=O)/C=C/C=C/c2ccc3c(c2)OCO3)c(O)c(C(C)(C)C)c1
active: SR leukemia 6.69%
inactive: RPMI-8226 leukemia 80.6% | OVCAR-8 ovarian 75.3% | OVCAR-5 ovarian 89.3% | OVCAR-4 ovarian 34.8% | SK-OV-3 ovarian 100% | IGROV1 ovarian 70.3% | OVCAR-3 ovarian 75.6% | NCI/ADR-RES ovarian 66.1% | T-47D breast 35% | BT-549 breast 92.9% | MDA-MB-435 melanoma 86.4% | SW-620 colon 74.6% | MCF7 breast 61.3% | HCT-116 colon 87.7% | HCC-2998 colon 89.2% | KM12 colon 75.1%

O=C(Nc1cccc2[nH]c(C(F)(F)F)nc12)c1ccc(-n2cnnn2)cc1
inactive: SR leukemia 79.5% | RPMI-8226 leukemia 48.7% | OVCAR-8 ovarian 89.4% | OVCAR-5 ovarian 123% | OVCAR-4 ovarian 90.5% | SK-OV-3 ovarian 104% | IGROV1 ovarian 95.5% | OVCAR-3 ovarian 76.2% | HS 578T breast 108% | NCI/ADR-RES ovarian 107% | BT-549 breast 63% | MDA-MB-435 melanoma 105% | SW-620 colon 104% | MCF7 breast 96.2% | HCT-116 colon 96% | HCC-2998 colon 116% | KM12 colon 72.7%

Cc1cc(N2CCN(c3ccnc4cc(Cl)ccc34)CC2)nc(NC2CCCCC2)n1
inactive: OVCAR-8 ovarian 60.3% | OVCAR-5 ovarian 66.8% | OVCAR-4 ovarian 33.2% | SK-OV-3 ovarian 56.3% | IGROV1 ovarian 18.6% | OVCAR-3 ovarian 38.2% | HS 578T breast 57.9% | BT-549 breast 51.9% | SW-620 colon 14.9% | MCF7 breast 12.8% | HCC-2998 colon 18.2% | KM12 colon 30.1%
active: SR leukemia -24% | RPMI-8226 leukemia -37.5% | T-47D breast 7.8% | MDA-MB-435 melanoma -6.47% | HCT-116 colon 3.19%

NC(=NCCCOc1ccc(Cl)cc1)Nc1ccc(C(F)(F)F)cc1
active: SR leukemia -23.7% | RPMI-8226 leukemia -1.68% | IGROV1 ovarian -20.5% | T-47D breast 2.82% | MDA-MB-435 melanoma 8.95% | MCF7 breast 9.17% | HCT-116 colon 8.24%
inactive: OVCAR-8 ovarian 66.3% | OVCAR-5 ovarian 48.4% | OVCAR-4 ovarian 34% | SK-OV-3 ovarian 78.1% | OVCAR-3 ovarian 58.3% | NCI/ADR-RES ovarian 62.8% | BT-549 breast 73.2% | SW-620 colon 14.5% | KM12 colon 25.2%

O=C(Cc1ccc(/C=C/C(=O)c2ncc[nH]2)cc1)Nc1ccc(F)cc1
inactive: OVCAR-5 ovarian 49.1% | OVCAR-4 ovarian 36.6% | SK-OV-3 ovarian 52% | IGROV1 ovarian 39% | NCI/ADR-RES ovarian 14.5% | T-47D breast 19.3% | BT-549 breast 22.4% | MDA-MB-435 melanoma 32.6% | MCF7 breast 11.3% | HCT-116 colon 26.8% | HCC-2998 colon 79.7%
active: SR leukemia -2.77% | RPMI-8226 leukemia -17.9% | OVCAR-8 ovarian -6.92% | OVCAR-3 ovarian 2.36% | SW-620 colon 4.06% | KM12 colon 8.05%

COc1ccc(C(=O)c2sc3nc(C)cc(C)c3c2N)cc1OC
inactive: SR leukemia 83.5% | RPMI-8226 leukemia 96% | OVCAR-8 ovarian 65.7% | OVCAR-5 ovarian 104% | OVCAR-4 ovarian 85.3% | SK-OV-3 ovarian 77.6% | IGROV1 ovarian 88.8% | OVCAR-3 ovarian 94.8% | HS 578T breast 91.2% | NCI/ADR-RES ovarian 90.2% | BT-549 breast 93.2% | MDA-MB-435 melanoma 91.8% | SW-620 colon 99.5% | MCF7 breast 84% | HCT-116 colon 87% | HCC-2998 colon 99.1% | KM12 colon 94.3%

Cc1ccc2c(C(C[N+](=O)[O-])c3ccccc3)c(-c3ccccc3)[nH]c2c1 (centres undefined)
inactive: SR leukemia 25.4% [9.5 µM] | RPMI-8226 leukemia 24.4% [9.5 µM] | OVCAR-8 ovarian 29.6% [9.5 µM] | OVCAR-5 ovarian 52.2% [9.5 µM] | OVCAR-4 ovarian 59.8% [9.5 µM] | SK-OV-3 ovarian 19.3% [9.5 µM] | IGROV1 ovarian 27.4% [9.5 µM] | NCI/ADR-RES ovarian 10.9% [9.5 µM] | T-47D breast 16.5% [9.5 µM] | BT-549 breast 47.5% [9.5 µM] | SW-620 colon 13.7% [9.5 µM] | MCF7 breast 15% [9.5 µM] | HCT-116 colon 24.4% [9.5 µM] | HCC-2998 colon 54.9% [9.5 µM] | KM12 colon 18.4% [9.5 µM]
active: OVCAR-3 ovarian 3.85% [9.5 µM] | MDA-MB-435 melanoma -31% [9.5 µM]

Fc1ccc(CNc2cccc3[nH]c(C(F)(F)F)nc23)cc1
inactive: SR leukemia 66% | RPMI-8226 leukemia 36.5% | OVCAR-8 ovarian 90.1% | OVCAR-5 ovarian 90.2% | OVCAR-4 ovarian 89.3% | SK-OV-3 ovarian 97.9% | IGROV1 ovarian 109% | OVCAR-3 ovarian 76.6% | HS 578T breast 82.3% | NCI/ADR-RES ovarian 100% | BT-549 breast 99% | MDA-MB-435 melanoma 95.7% | SW-620 colon 94.6% | MCF7 breast 92.4% | HCT-116 colon 95.8% | HCC-2998 colon 119% | KM12 colon 90.6%

COc1cc(C2CC(=O)c3ccccc3N2)cc(OC)c1OC (centres undefined)
inactive: SR leukemia 99.6% | RPMI-8226 leukemia 91.3% | OVCAR-8 ovarian 94.3% | OVCAR-5 ovarian 103% | OVCAR-4 ovarian 97.4% | IGROV1 ovarian 99% | OVCAR-3 ovarian 110% | HS 578T breast 99.1% | NCI/ADR-RES ovarian 101% | T-47D breast 92.6% | BT-549 breast 104% | MDA-MB-435 melanoma 105% | SW-620 colon 100% | MCF7 breast 96.8% | HCT-116 colon 104% | HCC-2998 colon 109% | KM12 colon 99.6%

Cc1ccc(-c2onc3c(=O)[nH]nc(-c4ccccc4)c23)cc1
inactive: SR leukemia 28% | RPMI-8226 leukemia 17.9% | OVCAR-8 ovarian 36.7% | OVCAR-5 ovarian 62.3% | OVCAR-4 ovarian 67.3% | IGROV1 ovarian 52.4% | HS 578T breast 16.7% | NCI/ADR-RES ovarian 25.2% | T-47D breast 37.1% | BT-549 breast 40.5% | SW-620 colon 34.7% | MCF7 breast 24% | HCT-116 colon 25.8% | HCC-2998 colon 60.5% | KM12 colon 29.3%
active: OVCAR-3 ovarian 7.2% | MDA-MB-435 melanoma -34.6%

COc1cc(C(=O)Oc2ccccc2OC(=O)c2cc(OC)c(OC)c(OC)c2)cc(OC)c1OC
inactive: SR leukemia 103% | RPMI-8226 leukemia 76.2% | OVCAR-8 ovarian 92.1% | OVCAR-5 ovarian 97.4% | OVCAR-4 ovarian 105% | IGROV1 ovarian 101% | OVCAR-3 ovarian 97.7% | NCI/ADR-RES ovarian 95.7% | T-47D breast 102% | BT-549 breast 94% | MDA-MB-435 melanoma 103% | SW-620 colon 109% | MCF7 breast 97.2% | HCT-116 colon 104% | HCC-2998 colon 101% | KM12 colon 90.8%

COc1ccc(C(=O)COc2ccc(/C=C3\COc4ccc(OC)cc4C3=O)cc2)cc1
inactive: OVCAR-8 ovarian 44.3% | OVCAR-5 ovarian 108% | OVCAR-4 ovarian 92.1% | SK-OV-3 ovarian 105% | OVCAR-3 ovarian 104% | HS 578T breast 81.7% | NCI/ADR-RES ovarian 80.7% | T-47D breast 84.9% | BT-549 breast 77.6% | MDA-MB-435 melanoma 77.1% | SW-620 colon 80.2% | MCF7 breast 34.2% | HCT-116 colon 64% | KM12 colon 68.4%
active: SR leukemia 2.54% | RPMI-8226 leukemia -5.51%
